PubChem BioAssay (NCI)
About 79,000 compounds went through this panel and 15% of them were active in at least one assay; those are over-represented in the sample as a whole. Values without a mark were called inactive. Active and inactive are the calls of the source. Cut-off read from the data, not from the text of the source: active = growth inhibition above about 70%; inactive = the rest.

test: NCI Yeast Anticancer Drug Screen. Data for the mlh1 rad18 strain (AID 175); settings: S. cerevisiae mlh1 rad18 strain growth inhibition; at 50.0 µM; active compounds read high
Summary of the method: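 In this whole-cell yeast screen, a strain with altered DNA damage repair is challenged with compound, and its growth is measured against matched vehicle-treated controls.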

**Q.** With `CC(=O)Nc1ccc(S(=O)(=O)O)nc1` as the compound, how does the growth inhibition read?
**A.** -6.9%

**Q.** For `CCCCCCc1ccc2c3cccc4cccc(c5cccc1c52)c43`, which growth inhibition is on record?
**A.** -25.6%

**Q.** With `CCCCCCC(C)(O)C(C)O` (centres undefined) as the compound, how does the growth inhibition read?
**A.** 9.2%

**Q.** Which growth inhibition does the source give for `CN=C1SC(C)(C)NN1C` here?
**A.** 12.8%

**Q.** For `CCSC(SCC)C(NC(C)=O)C(O)C(O)COC(=O)c1ccccc1` (centres undefined), which growth inhibition is on record?
**A.** 25.2%

**Q.** Which growth inhibition does the source give for `c1ccc(CSc2ccc3ccccc3c2)cc1` here?
**A.** -29.9%

**Q.** For `COC(OC)c1cccnc1C`, which growth inhibition is on record?
**A.** 7.7%

**Q.** For `O=C(C(=O)c1cccc(Cl)c1)c1ccccc1`, which growth inhibition is on record?
**A.** -5.45%

**Q.** Which growth inhibition does the source give for `COc1ccc(C(CCl)(CCl)c2ccc(OC)c(C)c2)cc1C` here?
**A.** -20.4%

**Q.** Which growth inhibition does the source give for `CC(=O)C1=CN(Cc2ccccc2)C(O)CC1C(N)=O` (centres undefined) here?
**A.** 1.3%

**Q.** Which growth inhibition does the source give for `O=C(Nc1cc([N+](=O)[O-])ccc1F)Oc1ccc(OCc2ccccc2)cc1` here?
**A.** 18.2%

**Q.** Which growth inhibition does the source give for `CCOC(=O)c1ccc(NCc2nc3ccccc3nc2C)cc1` here?
**A.** -19.2%

**Q.** Which growth inhibition does the source give for `COC(=O)Nc1cccc(NC(=O)C(=O)O)c1` here?
**A.** -0.9%

**Q.** Which growth inhibition does the source give for `O=C1c2ccccc2C(=O)N1/N=N/N1C(=O)c2ccccc2C1=O` here?
**A.** 97% (active)

**Q.** For `OC1CCC(O)[C@H]2[C@@H]1[C@@H]1S[C@H]2c2ccccc21` (some centres undefined), which growth inhibition is on record?
**A.** -1.85%

**Q.** Which growth inhibition does the source give for `CC(C)(C)C(=O)CC(=O)C(C)(C)C.[Cu]` here?
**A.** 9.05%

**Q.** With `O.O.[Cl][Pt+2][Cl].[NH-]CC1(C[NH-])CCCCC1` as the compound, how does the growth inhibition read?
**A.** -30.1%

**Q.** Which growth inhibition does the source give for `COc1cccc(CC2C(=O)N=C(NC(C)=O)N2C)c1OC(C)=O` (centres undefined) here?
**A.** -31.2%

**Q.** With `O=C(COc1cc(Cl)c(Cl)cc1Cl)Oc1ccccc1` as the compound, how does the growth inhibition read?
**A.** 3.6%

**Q.** For `COC(=O)/C=C(\C(=O)OC)C(C(=O)c1ccccc1)=P(c1ccccc1)(c1ccccc1)c1ccccc1`, which growth inhibition is on record?
**A.** 1.15%

**Q.** Which growth inhibition does the source give for `CCCSc1ccc2c3c(cccc13)C(=O)OC2=O` here?
**A.** 27.5%

**Q.** For `O=S1(=O)c2ccc(cc2)N=CC=Nc2ccc1cc2`, which growth inhibition is on record?
**A.** 12.1%

**Q.** With `CC1CCc2c(O)ccc(O)c21` (centres undefined) as the compound, how does the growth inhibition read?
**A.** 8.1%

**Q.** Which growth inhibition does the source give for `COc1ccc(OC2OC(CO)C(OCc3ccccc3)C(OCc3ccccc3)C2OCc2ccccc2)cc1` (centres undefined) here?
**A.** -42.8%
